Records with an inconclusive call do not appear. Activity calls are given as the source filed them. Unless noted, the call rests on the fitted dose curve; in most records, active means well fitted curve in the direction sought with a large enough effect in the repeat runs; inconclusive means weak or mixed curves; inactive means no such curve, though single readings can be large; an effect the other way counts as inactive or inconclusive.
How the values were obtained:
[1] = qHTS assay to identify small molecule agonists of the vitamin D receptor (VDR) signaling pathway - cell viability counter screen (AID 743224); further: series mostly up to about 63 µM; on the % scale 0 is the no-effect control and ±100 the full control effect; nearly all actives have a fitted effect of over 50% in size
Method in brief: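 Cells: VDR-bla, 2,000/well, settled 4 h. Treatment: compounds in DMSO, 16 h, 37C/5% CO2. Readout: CellTiter-Glo luminescence after 30 min RT.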

[2] = qHTS assay to identify small molecule agonists of the NFkB signaling pathway (AID 1159509; active means well fitted curve in the direction sought with a large enough effect in the signal ratio in the repeat runs, not every such curve was filed as active; the % refers to the signal ratio; further: series mostly up to about 61 µM; on the % scale 0 is the no-effect control and ±100 the full control effect)
Method in brief: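 Pathway activation was measured in ME-180 cells stably expressing beta-lactamase under NF-kB response element control. Substrate cleavage was read as the 460/530 nm emission shift after 5 hr compound incubation.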

[3] = qHTS assay to identify small molecule agonists of the NFkB signaling pathway - cell viability counter screen (AID 1159515; calls by dose curve; further: series mostly up to about 61 µM; on the % scale 0 is the no-effect control and ±100 the full control effect; nearly all actives have a fitted effect of over 55% in size)
Method in brief: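 Cells are seeded (2,000 NFkB-bla ME-180 per well), rested overnight, and dosed with DMSO-dissolved compounds for 5 hr at 37 C. Viability is then read by CellTiter-Glo luminescence after 30 min at room temperature.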

[4] = qHTS assay to identify small molecule agonists of the endoplasmic reticulum stress response signaling pathway (AID 1159516; active means well fitted activation curve with a large enough effect in the signal ratio in the repeat runs, not every such curve was filed as active; the % refers to the signal ratio; further: on the % scale 0 is the no-effect control and ±100 the full control effect)
Method in brief: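 Cells are seeded at 1,500 per well and incubated overnight. Compounds in DMSO are added for 5 hr at 37 C, then beta-lactamase FRET substrate for 2 hr at room temperature, and fluorescence at 460 and 530 nm is measured.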

[5] = qHTS assay to identify small molecule agonists of the endoplasmic reticulum stress response signaling pathway - cell viability counter screen (AID 1159517; calls by dose curve;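 further: HeLa cells carrying an ER stress response element beta-lactamase reporter; series mostly up to about 61 µM; on the % scale 0 is the no-effect control and ±100 the full control effect; nearly all actives have a fitted effect of over 50% in size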)
Method in brief: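 In parallel with the ESRE reporter read, cytotoxicity was scored by CellTiter-Glo luminescence (30 min, room temperature) on HeLa ESRE-bla cells dosed for 5 hr.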

[6] = qHTS assay to identify small molecule antagonists of the retinoid-related orphan receptor gamma (ROR-gamma) signaling pathway - cell viability counter screen (AID 1159520); further: on the % scale 0 is the no-effect control and ±100 the full control effect; nearly all actives have a fitted effect of over 50% in size
Method in brief: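 Tet-on ROR gamma CHO cells were given compounds for 2 hr, then doxycycline hyclate at 1 uM final, and incubated 16 hr at 37 C. Viability was measured as ATP content by CellTiter-Glo luminescence.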

[7] = target: Nuclear receptor ROR-gamma (Homo sapiens) (UniProt P51449); assay: qHTS assay to identify small molecule antagonists of the retinoid-related orphan receptor gamma (ROR-gamma) signaling pathway (AID 1159521;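 further: CHO cells with doxycycline inducible ROR-gamma driving an RORE luciferase reporter; top concentration of the series differs between compounds; on the % scale 0 is the no-effect control and ±100 the full control effect; nearly all actives have a fitted effect of over 50% in size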)
Method in brief: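 Tet-on ROR-gamma CHO cells with ROR response element-luciferase reporter; compounds added 2 hr before 1 uM doxycycline induction, then 16 hr at 37 C. Antagonism scored as decreased ONE-Glo luminescence.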

[8] = qHTS assay to identify small molecule agonists of the AP-1 signaling pathway - cell viability counter screen (AID 1159525; calls by dose curve; further: nearly all actives have a fitted effect of over 55% in size)
Method in brief: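 Same-well cytotoxicity counter screen of the Tox21 10K library in ME-180 cells. The readout is ATP-dependent luminescence after 5 h compound treatment. Data are normalised to DMSO and tetra n-octyl ammonium bromide controls.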

[9] = qHTS assay to identify small molecule agonists of the AP-1 signaling pathway (AID 1159526; calls by dose curve; further: on the % scale 0 is the no-effect control and ±100 the full control effect)
[10] = target: Retinoic acid receptor RXR-alpha (Homo sapiens) (UniProt P19793); assay: qHTS assay to identify small molecule agonists of the RXR signaling pathway (AID 1159527; calls by dose curve; further: on the % scale 0 is the no-effect control and ±100 the full control effect; nearly all actives have a fitted effect of over 35% in size)
Retinoic acid receptor RXR-alpha (Homo sapiens), sequence (P19793 whole entry, looked up): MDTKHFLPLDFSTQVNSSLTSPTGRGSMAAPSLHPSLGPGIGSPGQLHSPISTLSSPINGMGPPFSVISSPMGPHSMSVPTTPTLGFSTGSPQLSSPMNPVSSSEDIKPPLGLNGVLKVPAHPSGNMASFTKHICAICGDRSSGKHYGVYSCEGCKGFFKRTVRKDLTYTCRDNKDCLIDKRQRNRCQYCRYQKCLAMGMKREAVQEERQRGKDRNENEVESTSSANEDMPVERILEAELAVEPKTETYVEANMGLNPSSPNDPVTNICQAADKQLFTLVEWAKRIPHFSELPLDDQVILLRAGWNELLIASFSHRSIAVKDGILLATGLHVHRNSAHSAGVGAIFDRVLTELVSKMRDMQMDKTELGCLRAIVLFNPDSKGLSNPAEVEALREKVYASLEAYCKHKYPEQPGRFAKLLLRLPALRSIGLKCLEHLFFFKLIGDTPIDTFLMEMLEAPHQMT
Method in brief: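 GeneBLAzer RXR-alpha-UAS-bla HEK 293T cells in 2% charcoal-stripped FBS medium were exposed to compounds for 16 hr at 37 C in agonist mode. Beta-lactamase reporter read as 460/530 nm FRET ratio after 2 hr substrate loading.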

[11] = qHTS assay to identify small molecule agonists of the RXR signaling pathway - cell viability counter screen (AID 1159529)
Method in brief: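 RXR-alpha-UAS-bla HEK 293T cells in medium with 2% charcoal-stripped FBS were pre-incubated 5 hr, then compound-treated 16 hr at 37 C. Viability was read by CellTiter-Glo luminescence in the same wells as the beta-lactamase assay, with tetraoctyl ammonium bromide as positive control.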

[12] = qHTS assay to identify small molecule antagonists of the retinoid acid receptor (RAR) signaling pathway - cell viability counter screen (AID 1159551); further: on the % scale 0 is the no-effect control and ±100 the full control effect; nearly all actives have a fitted effect of over 35% in size
Method in brief: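 Cells (C3RL4) are plated, incubated overnight, dosed with compound in DMSO, then given retinol at 1 uM final. After 6 h at 37 C, CellTiter-Glo is added and luminescence read following 30 min at room temperature.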

[13] = qHTS assay to identify small molecule antagonists of the retinoic acid receptor (RAR) signaling pathway (AID 1159552)
Method in brief: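 Retinol signaling pathway inhibitors screened in C3RL4 RARE-luciferase reporter cells seeded overnight at 37 C, then compounds added with 1 uM (final) retinol as pathway substrate. After 6 hr at 37 C, luciferase luminescence read after 30 min at room temperature.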

[14] = qHTS assay to identify small molecule agonists of the retinoic acid receptor (RAR) signaling pathway (AID 1159553); further: on the % scale 0 is the no-effect control and ±100 the full control effect
Method in brief: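 Seed C3RL4 reporter cells at 1,000 per well and incubate overnight at 37 C. Add compounds in DMSO, incubate 6 hr. Add luciferase reagent, wait 30 min at room temperature, read luminescence.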

[15] = qHTS assay to identify small molecule antagonists of the estrogen related receptor (ERR) signaling pathway from Tox21 library - cell viability counter screen (AID 1224834); further: on the % scale 0 is the no-effect control and ±100 the full control effect; nearly all actives have a fitted effect of over 30% in size
Method in brief: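 ERR cells, 2,000/well; 6 h settle at 37 C/5% CO2; pin-tool compound transfer in DMSO; 17.5 h at 37 C; CellTiter-Fluor, 30 min; fluorescence intensity.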

[16] = target: Luciferin 4-monooxygenase (Photinus pyralis) (UniProt P08659); assay: qHTS assay to identify small molecule inhibitors of firefly luciferase (AID 1224835); further: series mostly up to about 120 µM; on the % scale 0 is the no-effect control and ±100 the full control effect; nearly all actives have a fitted effect of over 25% in size
Luciferin 4-monooxygenase (Photinus pyralis), sequence (P08659 whole entry, looked up): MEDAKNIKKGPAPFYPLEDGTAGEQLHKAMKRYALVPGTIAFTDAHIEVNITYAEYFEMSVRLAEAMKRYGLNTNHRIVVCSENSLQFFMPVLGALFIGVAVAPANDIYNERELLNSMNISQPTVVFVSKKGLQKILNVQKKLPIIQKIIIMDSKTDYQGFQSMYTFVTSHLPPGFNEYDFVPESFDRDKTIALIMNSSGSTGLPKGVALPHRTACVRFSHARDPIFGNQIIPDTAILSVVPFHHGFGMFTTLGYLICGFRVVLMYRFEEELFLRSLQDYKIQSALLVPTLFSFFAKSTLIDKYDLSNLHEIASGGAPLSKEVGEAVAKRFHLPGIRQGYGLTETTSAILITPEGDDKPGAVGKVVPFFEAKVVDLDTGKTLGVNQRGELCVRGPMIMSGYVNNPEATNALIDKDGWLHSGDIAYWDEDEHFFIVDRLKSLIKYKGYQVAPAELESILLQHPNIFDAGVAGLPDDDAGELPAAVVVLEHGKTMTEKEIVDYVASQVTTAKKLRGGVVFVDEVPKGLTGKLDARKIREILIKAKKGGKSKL
Method in brief: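 Biochemical qHTS: compounds run as interplate titrations against purified firefly enzyme, with D-luciferin and ATP each at its KM concentration. Light output recorded by CCD imaging.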

[17] = qHTS assay to identify small molecule antagonists of the constitutive androstane receptor (CAR) signaling pathway - cell viability counter screen (AID 1224837); further: series mostly up to about 92 µM; on the % scale 0 is the no-effect control and ±100 the full control effect; nearly all actives have a fitted effect of over 45% in size
Method in brief: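 Viability was measured with CellTiter-Fluor in a HepG2 line carrying stably transfected hCAR and a CYP2B6-2.2kb construct. Cells were exposed for 23 hr at 37 C to 15 compound concentrations with 50 nM CITCO as agonist.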

[18] = target: Nuclear receptor subfamily 1 group I member 3 (Homo sapiens) (UniProt Q14994); assay: qHTS assay to identify small molecule antagonists of the constitutive androstane receptor (CAR) signaling pathway (AID 1224838);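 further: HepG2 cells stably expressing hCAR with CYP2B6 luciferase reporter stimulated by CITCO; on the % scale 0 is the no-effect control and ±100 the full control effect; nearly all actives have a fitted effect of over 40% in size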
Nuclear receptor subfamily 1 group I member 3 (Homo sapiens), sequence (Q14994 whole entry, looked up): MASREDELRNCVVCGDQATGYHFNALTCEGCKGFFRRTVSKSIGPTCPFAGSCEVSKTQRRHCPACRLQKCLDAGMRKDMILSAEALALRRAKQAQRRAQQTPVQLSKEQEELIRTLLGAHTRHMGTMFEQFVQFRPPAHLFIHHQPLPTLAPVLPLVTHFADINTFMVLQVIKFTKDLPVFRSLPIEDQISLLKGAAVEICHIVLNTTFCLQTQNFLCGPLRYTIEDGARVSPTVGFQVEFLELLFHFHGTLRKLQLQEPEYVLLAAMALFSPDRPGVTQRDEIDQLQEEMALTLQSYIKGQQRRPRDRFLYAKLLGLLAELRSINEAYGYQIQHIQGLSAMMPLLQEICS
Method in brief: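 Antagonist mode used CITCO at a final 50 nM to activate CAR in human hepatoma HepG2 cells carrying stable hCAR and a 2.2 kb CYP2B6 promoter-luciferase construct. Compounds were tested at 15 concentrations over 24 h, with luminescence as the end point.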

[19] = qHTS assay to identify small molecule agonists of the constitutive androstane receptor (CAR) signaling pathway - cell viability counter screen (AID 1224836); further: series mostly up to about 92 µM; on the % scale 0 is the no-effect control and ±100 the full control effect; nearly all actives have a fitted effect of over 45% in size
Method in brief: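 HepG2 cells stably carrying hCAR and a CYP2B6-2.2kb reporter; 15-concentration compounds plus PK11195 (final 0.75 uM), 23 hr at 37 C/5% CO2. Viability read by CellTiter-Fluor fluorescence.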

[20] = qHTS assay to identify small molecule antagonists of the vitamin D receptor (VDR) signaling pathway - cell viability counter screen (AID 743225)
Method in brief: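 VDR-UAS-bla HEK 293T cells were plated and incubated 4 h at 37C, then dosed with compound plus 3 nM (final) 1-alpha,25-dihydroxyvitamin D3 for 16 h. After the 2 h beta-lactamase read, viability in the same wells was read as CellTiter-Glo luminescence after 30 min at room temperature.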

CC(S)C(C)S (centres undefined)
inactive: outcome [1] | outcome [2] | outcome [3] | outcome [4] | outcome [5] | outcome [6] | outcome [7] | outcome [8] | outcome [9] | Potency [10] | outcome [11] | outcome [12] | outcome [13] | Potency [14] | outcome [15] | Potency [16] | outcome [17] | Potency [18]

CC(O)CC(C)O (centres undefined)
inactive: outcome [1] | outcome [2] | outcome [3] | outcome [4] | outcome [5] | outcome [6] | outcome [7] | outcome [8] | outcome [9] | Potency [10] | outcome [11] | outcome [12] | outcome [13] | Potency [14] | outcome [15] | Potency [16] | outcome [19] | Potency [18]

CN1C[C@@H]2C[C@H]1CN2c1cc2c(cc1F)c(=O)c(C(=O)O)cn2C1CC1
inactive: outcome [1] | outcome [2] | outcome [3] | outcome [4] | outcome [5] | activity, negative = cytotoxicity [6] 0.279% [at 19 µM] | activity change, negative = inhibition [7] 4.47% [at 19 µM] | viability change, negative = cytotoxic [8] 6.22% [at 15.8 µM] | activation [9] -4.01% [at 15.8 µM] | activation [10] 12.3% [at 15.8 µM] | activity change, negative = cytotoxicity [11] 0.369% [at 15.8 µM] | activity change, negative = cytotoxicity [12] -0.0754% [at 19 µM] | activity, negative = inhibition [13] 0.455% [at 19 µM] | Potency [14] | viability change, negative = cytotoxic [15] 5.48% [at 19 µM] | activity change, negative = inhibition [16] 0.0867% [at 23.6 µM] | activity change, negative = cytotoxicity [17] -13.4% [at 19 µM] | activity, negative = inhibition [18] -6.55% [at 19 µM]

Cc1c(NC(=O)c2cccnc2)c(=O)n(-c2ccccc2)n1C
inactive: outcome [1] | outcome [20] | outcome [2] | outcome [3] | outcome [4] | outcome [5] | outcome [6] | outcome [7] | outcome [8] | outcome [9] | Potency [10] | outcome [11] | outcome [12] | outcome [13] | Potency [14] | outcome [15] | Potency [16] | outcome [19] | Potency [18]

COc1cc2c(cc1OC)CN(C(=O)[C@H](C)N[C@@H](CCc1ccccc1)C(=O)O)[C@H](C(=O)O)C2
inactive: outcome [1] | outcome [20] | outcome [2] | outcome [3] | outcome [4] | outcome [5] | outcome [6] | outcome [7] | outcome [8] | outcome [9] | Potency [10] | outcome [11] | outcome [12] | outcome [13] | Potency [14] | outcome [15] | Potency [16] | outcome [19] | Potency [18]

CCCCCCCCCOC(=O)c1ccccc1C(=O)OCCCCCCCCC
inactive: outcome [1] | outcome [20] | outcome [2] | outcome [3] | outcome [4] | outcome [5] | outcome [6] | outcome [7] | outcome [8] | outcome [9] | Potency [10] | outcome [11] | outcome [12] | outcome [13] | Potency [14] | outcome [15] | Potency [16] | outcome [19] | Potency [18]

C=Cc1ccc(C(C)(C)C)cc1
inactive: outcome [1] | outcome [2] | outcome [3] | outcome [4] | outcome [5] | outcome [6] | outcome [7] | outcome [9] | Potency [10] | outcome [11] | outcome [12] | outcome [13] | Potency [14] | outcome [15] | Potency [16] | outcome [19] | outcome [17] | Potency [18]
